The text below walks through data of PubChem BioAssay (NCATS).

Inconclusive results are not listed. A number with no mark means an inactive call. Activity calls are given as the source filed them. The call rests on the fitted dose curve; in most records, active means well fitted cell-killing curve with a large enough effect; inconclusive means small, poorly fitted or top-dose-only effect, or effect the other way; inactive means flat fitted curve, though single readings scatter.
On the % scale 0 is the no-effect control and ±100 the full control effect.

The experiment in a line: qHTS assay for cell viability of the p53RE-bla HCT-116 cell line (AID 743292). Further: nearly all actives have a fitted effect of over 55% in size. The conditions noted are these: p53RE-bla HCT-116 viability, ATP luminescence, 16 h; series mostly up to 95 µM; activity change, negative = cytotoxicity: at the top concentration. An excerpt: U.S. Tox21 Program National Center for Advancing Translational Sciences [NCATS] NIH Chemical Genomics Center [NCGC] U.S. Environmental Protection Agency [EPA] National Institutes of Environmental Health Sciences [NIEHS] National Toxicology Program [NTP] U.S. Food and Drug Administration [FDA] Tox21 Assay Overview: The CellTiter-Glo Luminescent Cell Viability Assay (Promega, Madison, WI) is a homogeneous method to determine the number of viable cells in culture based on quantitation of the ATP present, which signals the presence of metabolically active cells. This cell viability assay was used to screen environmental chemicals in the CellSensor p53RE-bla HCT-116 cell line (Invitrogen).
Tox21 Assay Protocol Summary: Cell viability after compound treatment was measured using a luciferase-coupled ATP quantitation assay (CellTiter-Glo viability assay, Promega, Madison, WI) in CellSensor p53RE-bla HCT-116 cell line (Invitrogen). Total intracellular ATP content corresponds to the number of metabolically competent cells after compound treatment. The cells were dispensed at 4,000 cells/5 uL/well in 1,536-well white/solid bottom assay plates using a Flying Reagent Dispenser (Aurora Discovery, San Diego, CA). The cells were incubated for 5 h at 37 C, followed by the addition of 23 nL of compounds dissolved in DMSO, positive controls or DMSO only using a pintool work station (Kalypsys, San Diego, CA). The assay plates were incubated for 16 h at 37 C, followed by the addition of 5 uL/well of CellTiter-Glo reagent. After 30 min incubation at room temperature, the luminescence intensity of the plates was measured using a ViewLux plate reader (PerkinElmer, Shelton, CT).
As to `CCc1ccccc1`, the “activity change, negative = cytotoxicity” value was -5.2%.

`CC1(N)CCC(C(C)(C)N)CC1` (stereo not given): the “activity change, negative = cytotoxicity” value is 4.37%.

Consider `Nc1ccccc1S(=O)(=O)O`, for which the “activity change, negative = cytotoxicity” value is -7.3%.

Regarding `CCNc1cc(O)ccc1C`, the “activity change, negative = cytotoxicity” value is -4.45%.

As for `ClCCl`, the “activity change, negative = cytotoxicity” value is -1.92%.

Consider `CSc1ccc(C=O)cc1`, for which the “activity change, negative = cytotoxicity” value is -5.4%.

`C=C(C)C(N)=O`: the “activity change, negative = cytotoxicity” value is -2.94%.

Regarding `CC#N`, the “activity change, negative = cytotoxicity” value was 6.33%.

As for `CCCCCCC=O`, the “activity change, negative = cytotoxicity” value is 8.34%.

Regarding `Cc1ccc2c(c1[N+](=O)[O-])C(=O)c1ccccc1C2=O`, the “activity change, negative = cytotoxicity” value was -4.13%.

`Cc1cccc2ccccc12`: the “activity change, negative = cytotoxicity” value was 1.21%.

For the compound `CCC(O)C(C)(C)C` (stereo not given), the “activity change, negative = cytotoxicity” value is 5.8%.

As to `CC/C(C)=N/O`, the “activity change, negative = cytotoxicity” value was -0.54%.

Turning to `CCOCC(=O)O`, the “activity change, negative = cytotoxicity” value was -5.39%.

Consider `C=C(C)OC(C)=O`, for which the “activity change, negative = cytotoxicity” value is -4.17%.

For the compound `O=C(O)CNC(=O)c1ccc(CO)o1`, the “activity change, negative = cytotoxicity” value is 1.57%.

Regarding `O=Cc1ccc(Cl)cc1`, the “activity change, negative = cytotoxicity” value was 1.54%.

As to `NC(=O)c1ccccc1[N+](=O)[O-]`, the “activity change, negative = cytotoxicity” value is 3.77%.

As for `Clc1ccc(Cl)c(Cl)c1Cl`, the Potency entry was “inactive”.

`CCCCC=O`: the “activity change, negative = cytotoxicity” value is -2.28%.

With `NC(=O)NC(N)=O`, the “activity change, negative = cytotoxicity” value is 3.1%.

As to `Nc1c(Cl)cc(Cl)cc1Cl`, the “activity change, negative = cytotoxicity” value was 2.2%.

Consider `Nc1cccc2c(=O)[nH][nH]c(=O)c12`, for which the “activity change, negative = cytotoxicity” value was -5.72%.

In the case of `CNc1ccccc1`, the “activity change, negative = cytotoxicity” value was -6.54%.

Regarding `Cc1ccc(C#N)cc1`, the “activity change, negative = cytotoxicity” value was 7.39%.

Take `O=C(Cl)c1cccc([N+](=O)[O-])c1`: the “activity change, negative = cytotoxicity” value is -3.02%.

On to `Cc1ccc(Br)cc1`, for which the “activity change, negative = cytotoxicity” value is -7.46%.

With `Cc1ccccc1Br`, the “activity change, negative = cytotoxicity” value was -2.42%.

Take `CC(C)=CCC/C(C)=C/C=O`: the Potency result is “inactive”.

For the compound `c1ccc(Oc2ccccc2)cc1`, the Potency entry was “inactive”.

On to `Oc1cccc(Nc2ccccc2)c1`, for which the “activity change, negative = cytotoxicity” value is 4.97%.

With `O=C1OC(=O)c2c(Br)c(Br)c(Br)c(Br)c21`, the Potency result was “inactive”.

Take `Nc1ccc([N+](=O)[O-])c(N)c1`: the “activity change, negative = cytotoxicity” value was -1.35%.

For `Nc1cc([N+](=O)[O-])ccc1C(=O)O`, the Potency result is “inactive”.

Turning to `N#CC1(O)CCCCC1`, the “activity change, negative = cytotoxicity” value was -5.77%.

For the compound `Nc1ccc(F)cc1F`, the “activity change, negative = cytotoxicity” value is 3.17%.

Take `Cc1ccc(C)c(O)c1`: the “activity change, negative = cytotoxicity” value is 1.37%.

For the compound `C=CC(=O)OCCCC`, the “activity change, negative = cytotoxicity” value is 2.76%.

For `C/C=C1\CC2C=CC1C2` (stereo not given), the “activity change, negative = cytotoxicity” value is 7.46%.

For the compound `NC=O`, the “activity change, negative = cytotoxicity” value is 0.148%.
